Assay outcomes deposited in PubChem by several laboratories.
ROMK mod: modulators of human ROMK potassium channel | P48048 | Tet-inducible ROMK, thallium flux fluorescence; actives lie on both sides | B-score at 10 µM | 130,000 compounds, 2% hits | AID 1918;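 active = signal ratio slope over the read window, or its plate-corrected B-score, at least 3 SD from the plate mean, either direction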;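 note: B-score of the F/F0 ratio slope over 7 to 12 s after thallium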
Target sequence (P48048 whole entry, looked up): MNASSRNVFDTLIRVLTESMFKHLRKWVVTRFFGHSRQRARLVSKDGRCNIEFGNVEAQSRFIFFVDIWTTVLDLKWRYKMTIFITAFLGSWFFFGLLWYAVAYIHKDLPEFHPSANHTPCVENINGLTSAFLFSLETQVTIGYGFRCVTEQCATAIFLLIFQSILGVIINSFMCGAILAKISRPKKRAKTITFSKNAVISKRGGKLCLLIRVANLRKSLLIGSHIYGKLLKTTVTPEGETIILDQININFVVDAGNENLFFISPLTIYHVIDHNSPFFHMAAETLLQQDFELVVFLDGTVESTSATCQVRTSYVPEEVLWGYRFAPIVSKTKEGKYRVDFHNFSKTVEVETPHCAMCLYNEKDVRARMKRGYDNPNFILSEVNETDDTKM
HSV augment: increases HSV replication in cells; 220,000 compounds, 0.005% hits; HSV replication augmentation in cells, fold increase; maximum fold increase; in the data active = maximum fold increase above about 1.5; inconclusive = no clear call, values can overlap the other calls; tested in PC3 cells
KCC2 mod: modulates chloride dependent transport by human KCC2. KCC2 cells, thallium flux FluoZin-2 fluorescence. B-score of Tl+ flux slope (higher = more flux/activation; lower = inhibition) at 10 µM. 190,000 compounds, 2.2% hits;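 active = thallium flux slope and its plate-corrected score both differing from the plate sample mean at a set confidence after two filtering rounds, in either direction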;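 note: slope of fluorescence scaled to starting intensity during 10 to 20 s after thallium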
Measles CPE: protection of cells from measles virus. Measles virus-infected cells, CPE protection, absorbance. protection (pct of control), % at 4 µM. 140,000 compounds, 1.5% hits; in the data active = protection mostly above about 24%, no sharp cut-off; inactive = mostly below about 26%
Arbovirus anti: antivirals against arbovirus infection; arbovirus infection cell-based antiviral screen; inhibition, % at 10 µM; 200,000 compounds, 0.37% hits; in the data active = inhibition above about 30%
KCC2 sec1: confirmation of human KCC2 transport modulators | shares compounds with KCC2 mod | HEK293-KCC2, thallium flux, FluoZin2 fluorescence; hits give high values | normalised thallium flux (F/F0 slope) at 10 µM | 3,700 compounds, 15% hits | AID 1713;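 active = thallium flux slope above the same plate's solvent-only control mean plus 3 SD; inconclusive = the two replicate wells disagree; inactive = no significant difference from solvent-only control wells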
KCC2 bumet counter: bumetanide-insensitive thallium flux in KCC2 cells with ouabain, counter-screen; AID 1714; 3,700 compounds, 49% hits; normalized thallium flux at 10 µM; shares compounds with KCC2 mod; HEK293-KCC2 + bumetanide/ouabain, thallium flux FluoZin2; hits give high values;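 active = thallium entry rate above the same plate's blocked-transporter control wells by more than 3 SD; inconclusive = the two repeat wells disagree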;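 note: raw slope of fluorescence over initial fluorescence between 10 and 20 s after thallium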
KCC2 secondary2: KCC2 (human) modulation, second secondary assay; shares compounds with KCC2 mod; HEK293-KCC2, thallium flux FluoZin2 fluorescence; actives lie on both sides; F/F0 rise rate, 10–20 s post-thallium; normalized thallium flux at 10 µM; 3,700 compounds, 23% hits; AID 1715;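 active = thallium flux slope more than 3 SD above or below the plate's solvent-only control mean, mostly below; inconclusive = the two repeat wells disagreed; inactive = no significant shift from solvent-only controls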
HEK293 Tl flux: counter-screen for KCC2 modulators: effect in parental HEK293 cells; shares compounds with KCC2 mod; thallium flux FluoZin2, ouabain; baseline-ratio fluorescence slope, 10–20 s after thallium; thallium flux rate (normalised fluorescence) at 10 µM; 3,700 compounds, 46% hits; AID 1716;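 active = thallium flux rate significantly above the same plate's solvent-only control wells, beyond their mean plus 3 SD; inconclusive = the two replicate wells gave conflicting results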
KCC2 retest ouab: confirmation of human KCC2 modulators with ouabain. shares compounds with KCC2 mod. HEK293-KCC2, thallium flux FluoZin2 fluorescence; bidirectional: low = inhibitor, high = activator. raw Tl+ flux slope (below DMSO = inhibition, above = activation) at 10 µM. 3,700 compounds, 48% hits;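 active = thallium flux slope beyond 3 SD from same-plate DMSO control mean in most replicates, usually higher, sometimes lower; inconclusive = repeat tests gave conflicting results; inactive = no significant difference from controls in most replicates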;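 note: slope of initial-normalized fluorescence between seconds 10 and 20 after thallium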
HEK293 Tl flux2: counter-screen for KCC2 modulators: effect in parental HEK293 cells | shares compounds with KCC2 mod | AID 1718 | thallium flux slope at 10 µM | thallium flux FluoZin-2 fluorescence slope | 3,700 compounds, 33% hits;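 active = thallium flux slope above the same plate's solvent-control mean plus 3 SD in both duplicate wells; inconclusive = duplicate wells that disagreed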;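 note: run without ouabain in cells lacking the KCC2 cotransporter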
Of the large screens only hits and unclear results are named; the others gave an inactive call (follow-up assays come after a bar, where shown). A selection: hits, their analogues and other compounds. The true share with any hit is near 4%.

Cc1nc(SCC(=O)Nc2cc(C(N)=O)cc(C(N)=O)c2)c2c(C)c(C)sc2n1	KCC2 mod 38 (no result: Measles CPE, Arbovirus anti) | KCC2 sec1 inconclusive | KCC2 bumet counter 0.042 | KCC2 secondary2 inactive | HEK293 Tl flux 0.052 | KCC2 retest ouab 0.045 | HEK293 Tl flux2 0.022
O=C(COc1cccc2cccnc12)Nc1ccccc1N1CCOCC1	KCC2 mod -5.56 (no result: Measles CPE) | KCC2 sec1 inconclusive | KCC2 bumet counter inactive | KCC2 secondary2 inactive | HEK293 Tl flux 0.00503 | KCC2 retest ouab inactive | HEK293 Tl flux2 inconclusive
O=C(Cn1cnc2c(nnn2Cc2ccccc2)c1=O)N1CCN(c2ccccc2)CC1	KCC2 mod -4.46 (no result: ROMK mod) | KCC2 sec1 inactive | KCC2 bumet counter inactive | KCC2 secondary2 inactive | HEK293 Tl flux inactive | KCC2 retest ouab 0.0144 | HEK293 Tl flux2 inactive
CC1CCC/C(=N\NC(=S)NCc2ccccc2)C1 (centres undefined)	KCC2 mod 8.1 (no result: ROMK mod) | KCC2 sec1 inactive | KCC2 bumet counter 0.01 | KCC2 secondary2 inactive | HEK293 Tl flux inconclusive | KCC2 retest ouab inactive | HEK293 Tl flux2 inactive
COCCCN1C(=O)/C(=C/c2ccc(CNS(=O)(=O)c3ccccc3)o2)C(C(=O)OC)=C1C	none (no result: Measles CPE)
Oc1ccc(-n2cccc2/C=N/n2cnnc2)cc1	none (no result: Measles CPE)
O=C1NCCC/C1=N/Nc1cc(F)ccc1F	none (no result: ROMK mod, Measles CPE, Arbovirus anti)
Cc1cccc(N2CCN(C(=O)Cn3ccc4ccccc4c3=O)CC2)c1C	KCC2 mod -4.48 (no result: ROMK mod) | KCC2 sec1 inactive | KCC2 bumet counter inactive | KCC2 secondary2 0.0226 | HEK293 Tl flux inactive | KCC2 retest ouab 0.0158 | HEK293 Tl flux2 inactive
COc1ccc(NC(=O)C(=S)N2CCCC2)cc1	none (no result: Measles CPE)
O=S(=O)(c1ccc(-c2ccon2)s1)N1CCN(CCN2CCOCC2)CC1	none (no result: Measles CPE, Arbovirus anti)
Cc1nc2ccccc2nc1SCC(=O)N1CCC(C)CC1	none (no result: ROMK mod, KCC2 mod)
Cc1ccc(-c2n[nH]c(=S)n2/N=C/c2cccn2C)cc1	KCC2 mod 5.2 (no result: ROMK mod, HSV augment) | KCC2 sec1 inactive | KCC2 bumet counter 0.031 | KCC2 secondary2 inactive | HEK293 Tl flux 0.0093 | KCC2 retest ouab inactive | HEK293 Tl flux2 0.011
CCOC(=O)C1C(=O)NC(c2ccccc2)=NC1c1cccc(Br)c1 (centres undefined)	none (no result: Measles CPE)
Cc1sc(NC(=O)c2ccco2)c(CN2CCN(Cc3ccccc3)CC2)c1C	none (no result: Measles CPE)
CN(CCCn1c(=S)[nH]c2ncccc2c1=O)Cc1ccccc1	KCC2 mod 15 (no result: ROMK mod) | KCC2 sec1 inconclusive | KCC2 bumet counter 0.057 | KCC2 secondary2 inactive | HEK293 Tl flux 0.022 | KCC2 retest ouab 0.057 | HEK293 Tl flux2 0.014
NNC(=O)c1ccc2ccccc2n1	KCC2 mod 26 (no result: Measles CPE) | KCC2 sec1 inactive | KCC2 bumet counter 0.056 | KCC2 secondary2 0.042 | HEK293 Tl flux 0.038 | KCC2 retest ouab 0.047 | HEK293 Tl flux2 0.023
CC(C)OCCCn1c(=S)[nH]c2ccc(N3CCOCC3)cc2c1=O	none
CCOc1cc(S(=O)(=O)N(CC)CC)ccc1Cl	none (no result: Measles CPE)
Cc1cc2nc(N3C(=O)CNC3=S)sc2cc1C	KCC2 mod 19 (no result: Measles CPE) | KCC2 sec1 0.019 | KCC2 bumet counter 0.058 | KCC2 secondary2 inactive | HEK293 Tl flux 0.026 | KCC2 retest ouab 0.041 | HEK293 Tl flux2 0.015
O=S(=O)(c1ccc(Cl)cc1)N1CCN(S(=O)(=O)N2CCCCCC2)CC1	none (no result: Measles CPE)
O=C(Cc1ccccc1[N+](=O)[O-])NCc1ccc(Cl)cc1	none
